PNC inhibitor = perinucleolar compartment assembly inhibition | AID 2417 | PC3M PTB-GFP, PNC prevalence imaging, 16 h; active compounds read low | 140,000 tested, 3.1% active | activity change (PNC), negative = inhibition, % at 10 µM;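 active means readout at or below -70, meaning at least 70% loss of cells showing the perinucleolar compartment, a nuclear body marking cancer cells; inconclusive means readout between -30 and a set limit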
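PC3M cells stably expressing PTB-GFP, 750–1000 cells/well, treated 16 h at 37 °C with compound (23 nl of library stock), in duplicate. After paraformaldehyde fixation and Hoechst stain, imaged at 20x; PNC prevalence scored by image analysis.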
IMPase Li inh = cell-permeable IMPase inhibitors with lithium potentiation; CHO-M1 cells, IP1 TR-FRET (IP-One), carbachol + lithium; Potency, µM (titrated, usually from 59.4 µM), most hits filed as inhibitors; 210,000 tested, 0.35% active; AID 1457;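 further: IP1 builds up when IMPase is blocked and the TR-FRET signal falls; nearly all actives have a fitted effect of over 50% in size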
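CHO cells stably expressing M1 receptor (2000/well) were cultured 16–30 h, then exposed to compounds with a small lithium addition for 30 min at 37C. IP1 was measured by TR-FRET competition; AC50 from Hill fits.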
HPGD block = blocks human HPGD enzyme activity. purified HPGD, NADH fluorescence kinetic, PGE2 substrate. Potency, µM, usual class: inhibitors. 150,000 tested, 4.3% active; active means well fitted inhibition curve with a large enough effect, not every such curve was filed as active; inconclusive means small, poorly fitted or top-dose-only effect, or another doubt; inactive means no such curve, though single readings can be large or run the other way
Target sequence (P15428 whole entry, looked up): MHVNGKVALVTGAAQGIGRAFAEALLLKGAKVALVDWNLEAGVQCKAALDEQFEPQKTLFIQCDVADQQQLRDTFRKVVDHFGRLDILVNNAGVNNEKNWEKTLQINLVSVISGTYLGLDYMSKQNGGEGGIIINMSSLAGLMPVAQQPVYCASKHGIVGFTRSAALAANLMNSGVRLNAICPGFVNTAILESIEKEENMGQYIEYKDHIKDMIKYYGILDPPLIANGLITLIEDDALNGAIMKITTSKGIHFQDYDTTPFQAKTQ
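NADH formation kinetics: reaction with 30 uM PGE2 and 1 mM NAD+ (final), 20 nM enzyme, Tris-HCl pH 8 with Tween 20, after 15 min compound preincubation at room temperature. Fluorescence change, last versus first of five reads.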
IMPase cell inh = membrane-permeable compound that blocks inositol monophosphatase; inhibition (IP1 accumulation), % at 46.1 µM; 120,000 tested, under 10 active; P97697; AID 901; CHO-M1 cells, IP1 accumulation, HTRF TR-FRET ratio; active means well fitted curve in the direction sought with a large enough effect in the signal ratio, not every such curve was filed as active; inconclusive means small, poorly fitted or top-dose-only effect, or a change in a side signal; inactive means no such curve, though single readings can be large or run the other way; the % refers to the signal ratio;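 further: cells stimulated with carbachol in lithium chloride buffer; higher means more IMPase inhibition seen as more IP1 and lower FRET ratio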
Target sequence (P97697 whole entry, looked up): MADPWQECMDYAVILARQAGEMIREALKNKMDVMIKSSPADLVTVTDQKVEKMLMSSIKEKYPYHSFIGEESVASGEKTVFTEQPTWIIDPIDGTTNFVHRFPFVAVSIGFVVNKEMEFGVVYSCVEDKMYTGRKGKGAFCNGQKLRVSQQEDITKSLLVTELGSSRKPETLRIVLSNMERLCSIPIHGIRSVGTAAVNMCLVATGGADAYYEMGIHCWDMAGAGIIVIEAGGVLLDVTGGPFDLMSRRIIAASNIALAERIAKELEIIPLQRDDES
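CHO-M1, 2000 cells/well, cultured 16–30 h; cpd up to 46 uM; carbachol (50 uM solution, stimulation buffer w/ 50 mM LiCl, pH 7.4), 30 min 37C; IP-One TR-FRET, 10 min RT; Ex 320/Em 665, 620; Hill-fit AC50.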
12-hLO inh = blocks human 12-lipoxygenase activity; P18054; purified 12-hLO, xylenol orange hydroperoxide absorbance; Potency, µM (doses to about 57.1 µM), actives largely listed as inhibitors; 150,000 tested, 0.12% active; further: nearly all actives have a fitted effect of over 55% in size
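Purified human 12hLO (150 nM final) was preincubated with compounds for 15 min at room temperature in 25 mM Hepes pH 7.0, 0.01% Triton X-100, then reacted with 40 uM arachidonic acid for 30 min. Hydroperoxide was detected with ferrous iron/xylenol orange.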
ALOX15B inhib = inhibitors of human 15-lipoxygenase 2 (ALOX15B); Potency, µM (top dose mostly 57.1 µM), most hits filed as inhibitors; AID 881; purified 15hLO-2, xylenol orange hydroperoxide absorbance; 110,000 tested, 0.56% active; further: nearly all actives have a fitted effect of over 60% in size
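Purified human 15hLO-2 (50 nM final) preincubated with compounds 15 min at room temperature in 25 mM Hepes pH 7.5, 0.01% Triton X-100, then 45 uM arachidonic acid added for 90 min; hydroperoxide detected via ferrous/xylenol orange, 573/405 nm absorbance ratio.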
Numbers stand for hits; - = inactive; ? = inconclusive; . = not tested or not shown; [ ] = remark or other dose. A selection: hits, their analogues and other compounds. The true share with any hit is near 5.4%. Unless noted, the call rests on the fitted dose curve; in most records, active means well fitted curve in the direction sought with a large enough effect; inconclusive means small, poorly fitted or top-dose-only effect, or another doubt; inactive means no such curve, though single readings can be large; an effect the other way counts as inactive or inconclusive.

SMILES | PNC inhibitor | IMPase Li inh | HPGD block | IMPase cell inh | 12-hLO inh | ALOX15B inhib
O=C1C(O)=C(O)C(=O)C(O)=C1O | . | - | - | - | ? | -
COc1ccc(Cc2nc(-c3ccc(NC(=O)c4cccnc4)cc3)no2)cc1 | -126.1 | - | - | - | - | -
CC(CCO)Nc1nc2c(c(=O)n(C)c(=O)n2C)n1Cc1ccc(Br)cc1 (stereo not given) | . | . | . | - | . | .
O=C(NC(=S)N1CCCc2ccccc21)c1ccc(Cl)cc1 | -107 | - | ? | . | - | .
O=C(c1ccc(F)cc1)N1CCN=C1c1ccccc1 | -96 | - | - | . | - | .
O=C1/C(=C/c2cccs2)COc2ccccc21 | - | - | 25µM | - | - | .
Cc1nc(-c2ccc(C(=O)N3CCOCC3)cc2)cs1 | ? | - | 8.9µM | - | - | -
C=C(CC(=O)O)C(=O)O (tested in a mixture with another compound) | . | - | - | . | -[11.4 µM] | -[11.4 µM]
Cc1ccc(-c2nn(CC(=O)Nc3ccc4c(c3)nc3n4CCOC3)c(=O)c3ccccc23)cc1 | - | 10µM | ? | - | - | -
N#Cc1c(-c2ccccc2F)cc(-c2cccnc2)nc1N | -95.9 | - | ? | . | - | .
Cc1ccc(C)c(Cn2cnc3c(cnn3C(C)(C)C)c2=O)c1 | - | - | 22.4µM | - | - | -
O=C(O)C[C@H](Cc1ccccc1Cl)C(=O)O | . | - | - | . | -[11.4 µM] | -[11.4 µM]
COc1ccc(-c2cc(C(=O)N/N=C\c3cc(OC)c(OC)c(OC)c3)[nH]n2)cc1 | . | . | ? | . | - | .
CC(NC(=O)Nc1ccc(O)cc1)(C(F)(F)F)C(F)(F)F | -100.0 | - | - | - | - | .
Cc1cccc(C)c1OCC(=O)N1CC2(C)CC1CC(C)(C)C2 (stereo not given) | - | - | - | - | - | -
C=C(C)COc1ccc2c(c1)CCC1C2CC[C@]2(C)C(=O)/C(=N/O)CC12 (stereo not given in full) | . | - | - | . | -[11.4 µM] | -[11.4 µM]
COc1ccc2oc(-c3ccccc3)c(C(N)=O)c2c1 | - | 11µM | ? | - | - | -
Cc1onc(-c2ccccc2Cl)c1C(=O)OCn1nnc2ccccc2c1=O | ? | - | 31.6µM | - | - | -
O=C(Nc1cccc(-c2nc3ccccc3[nH]2)c1)c1c(F)cccc1F | . | . | . | - | . | .
COc1ccccc1C(=O)NC(=S)N1CCCc2ccccc21 | - | - | 8.9µM | - | - | ?
CCS(=O)(=O)N1CCC(C(=O)NCCC2=CCCCC2)CC1 | ? | - | - | - | - | -
[O][C@H]1[C@@H](O)[C@@H](CO)O[C@@H](O[C@@H]2[C@@H]3OC[C@H]2O[C@H](O[C@@H]2[C@@H](O)[C@H](C[C@@H]4[C@@H]5OC[C@H]4O[CH][C@@H]5O)O[C@H](CO)[C@@H]2OS(=O)(=O)O)[C@@H]3OS(=O)(=O)O)[C@@H]1O | . | - | - | . | -[0.00818 µM] | -[0.0915 µM]
Cc1c(Cl)cnc(NC(=O)COC(=O)c2ccc3ncsc3c2)c1Cl | - | - | - | . | - | .
COc1ccc(C(C)=O)cc1CSc1ncccn1 | . | - | . | . | . | .
CC(Oc1ccccc1)C(=O)Nc1cccc([N+](=O)[O-])c1 (stereo not given) | . | - | . | . | . | .
SMILES | PNC inhibitor | IMPase Li inh | HPGD block | IMPase cell inh | 12-hLO inh | ALOX15B inhib
COc1ccc([C@@H](Nc2ccccn2)c2cc(C(C)(C)C)cc(C(C)(C)C)c2O)cc1 | . | - | - | . | -[11.4 µM] | -[11.4 µM]
Cc1cc(C)c2c(CC(=O)O)coc2c1 | - | - | 20µM | - | - | -
CN=C(N)/N=C(\N)Nc1cc2ccccc2c2ccccc12 | . | - | - | . | -[11.4 µM] | -[11.4 µM]
CCC(Sc1nnnn1-c1ccccc1)C(=O)NC(C)c1ccccc1 (stereo not given) | ? | - | - | - | - | -
Cc1cc(C)n(-c2nc(N(c3ccccc3)c3ccccc3)nc(-n3nc(C)cc3C)n2)n1 | -100 | - | - | - | - | .
COc1ccc(-n2cccc2/C=C2\C(=N)N3N=C(C(C)C)SC3=NC2=O)cc1 | . | - | . | . | . | .
CCc1ccc(C(=O)COC(=O)c2ccc(-c3nnc(-c4ccccc4)o3)cc2)cc1 | - | 3.5µM | - | - | - | -
CN(C)CCn1c(CO)nc2c1c(=O)n(C)c(=O)n2C | . | - | - | . | -[11.4 µM] | -[11.4 µM]
O=C(Cn1cnc2c(nnn2Cc2ccc(Cl)cc2)c1=O)NCC1CCCO1 (stereo not given) | ? | - | - | - | - | -
CCN(CC)CCNC(C(=O)Nc1ccc([N+](=O)[O-])cc1Br)c1ccccc1 (stereo not given) | -104.2 | - | - | . | - | .
CS(=O)(=O)N(CC(=O)NCCSC1CCCCC1)c1ccc2c(c1)OCO2 | - | - | - | - | - | -
CCOC(=O)C1CCN(c2c(NCc3ccc(C(=O)NCCOC)cc3)c(=O)c2=O)CC1 | - | - | 3.55µM | - | - | -
N#Cc1cnc2c(-c3ccccc3)c(-c3ccccc3)nn2c1N | . | - | . | . | . | .
COc1ccccc1Oc1c(C)oc2c(CN3CCN(C)CC3)c(O)ccc2c1=O | - | - | ? | - | - | -
O=C(NNC(=S)NC1CCCCC1)c1cccs1 | - | - | - | . | - | .
Cc1cc(C)cc(NC(=O)C(=O)NCc2ccccn2)c1 | -84 | - | - | . | - | .
COc1ncc2nc(-c3cc(F)cc(F)c3)c(=O)n(CCC#N)c2n1 | . | - | ? | . | - | -
O=C(O)c1ccc(CSc2n[nH]c(-c3ccco3)n2)cc1 | - | - | 2.8µM | - | - | -
Oc1ccc(Br)cc1/C=N/n1cnc2ccccc21 | - | - | 14µM | - | - | -
COC(=O)C1(C(=O)OC)C[C@@H]2CON=C2[C@H]1c1ccccc1 | . | - | - | . | - | .
Cc1ccc(NC(=O)CSc2nnc(N)s2)c(C)c1 | . | . | . | - | . | .
C=CCn1c2ccccc2n2nc(C)c(=O)nc12 | -100 | - | ? | - | - | .
COc1ccc(Br)cc1CN1CCN(C(=O)c2ccc(F)cc2)CC1 | . | - | . | . | . | .
CC[n+]1c(/C=C(\C)SC)sc2ccccc21 | - | - | 28µM | - | - | ?
CCOC(=O)C1CCCN(c2cc(C)nc3cc(-c4ccc(F)cc4)nn23)C1 (stereo not given) | -90 | - | - | - | - | -
C/C(CCc1oc2ccc(Cl)cc2c1-c1ccc(C)o1)=N\O | ? | - | 31.6µM | - | - | .
Cc1ccc(NC(=O)C(=O)NCc2ccccn2)cc1 | . | - | . | . | . | .
CCc1ccc2oc(-c3cc(N)cc(C)c3O)nc2c1 | -107 | - | - | - | - | -
